Measured values: the supplement of paper PMC10849652
About 7,900 targets were measured; listed, in parts, are those with a hit and a random draw of the rest. About 0.6% of all pairs of compound and target were hits. Values without a mark were called inactive.

Tests used:
Assay in all cases: log2 fold change, soluble protein after heating vs DMSO (PISA); higher = thermal stabilisation; K562 cells, 10 uM, 30 min; active = over 0.2 and 3.5 SD of the protein, either way, in both replicates (recomputed)
[1] = compound: CC[C@@H]1C(=O)N(C)c2cnc(Nc3ccc(C(=O)NC4CCN(C)CC4)cc3OC)nc2N1C1CCCC1
Summary of the method: (§1)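 K562 cells at 2×10^6 cells/mL were given 10 μM compound for 30 min. Aliquots then went through 3 min of heating across 48°C-58°C, were pooled, and were extracted in PBS with 0.5% NP-40 at 4°C, and the supernatant after 21,000xg for 90 min was quantified by TMTpro 16plex LC-MS/MS with channel sums equalised. Thermal stability relative to control samples, from duplicates, is given as log2 fold change.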

[2] = compound: CC[C@@H]1C(=O)N(C)c2cnc(Nc3ccc(C(=O)N[C@H]4CC[C@H](N5CCN(CC6CC6)CC5)CC4)cc3OC)nc2N1C(C)C [volasertib]
Summary of the method: as §1

[3] = compound: CC[C@H](C)N1C=C(C2=C(C=C(C=C21)C3=CN=C(C=C3)N4CCNCC4)C(=O)NCC5=C(C=C(NC5=O)C)C)C
Summary of the method: as §1

[4] = compound: CC[C@H](C)[C@@H](C(=O)N[C@@H]([C@@H](C)O)C(=O)N[C@@H](CC(C)C)C(=O)[C@]1(CO1)C)NC(=O)[C@H]([C@@H](C)CC)N(C)C(=O)C [epoxomicin]
Summary of the method: as §1

[5] = compound: CCn1c(C(=O)N(C2CC2)C2CC2)cc2c3c(ncn3C)c(Nc3cc(C)n(C)n3)nc21
Summary of the method: as §1

[6] = compound: CCn1cc(-c2ccnc3[nH]c(-c4cccc(CN(C)C)c4)cc23)c(-c2ccc(NC(=O)N(C)C)cc2)n1
Summary of the method: as §1

[7] = compound: CN(C)CC(=O)Nc1ccc2[nH]c(=O)c3ccccc3c2c1
Summary of the method: as §1

[8] = compound: CN(CCOC1=CC=C(C=C1)C[C@H]2C(=O)NC(=O)S2)C3=CC=CC=N3 (racemic) [rosiglitazone]
Summary of the method: as §1

[9] = compound: CN1C2=C(C3=C1C(=O)N(N=C3)CC4=CC(=CC=C4)N)SC(=C2)S(=O)C
Summary of the method: as §1

[10] = compound: CN1CCC(CNc2ccc3ncc(-c4cccc(OC(F)(F)F)c4)n3n2)CC1
Summary of the method: as §1

[11] = compound: CN1CCN(CCOc2cc(OC3CCOCC3)c3c(Nc4c(Cl)ccc5c4OCO5)ncnc3c2)CC1 [saracatinib]
Summary of the method: as §1

[12] = compound: CN1CCN(c2nc(C3=C(c4c[nH]c5ccccc45)C(=O)NC3=O)c3ccccc3n2)CC1 [sotrastaurin]
Summary of the method: as §1

[13] = compound: CN1CC[C@H](c2c(O)cc(O)c3c(=O)cc(-c4ccccc4Cl)oc23)[C@H](O)C1 [alvocidib]
Summary of the method: as §1

[14] = compound: CN1CCc2c(c3ccccc3n2Cc2ccc(C(=O)NO)cc2)C1 [Tubastatin A]
Summary of the method: as §1

[15] = compound: CNC(=O)C1=CC=CC=C1NC2=NC(=NC=C2Cl)NC3=C(C=C(C=C3)N4CCOCC4)OC
Summary of the method: as §1

[16] = compound: CNC(=O)c1ccc(Nc2ncc(C(F)(F)F)c(NCc3nccnc3N(C)S(C)(=O)=O)n2)cc1 [defactinib]
Summary of the method: as §1

[17] = compound: CNCc1ccc(-c2[nH]c3cc(F)cc4c3c2CCNC4=O)cc1 [rucaparib]
Summary of the method: as §1

[18] = compound: CNc1nc(-c2ccc3c(N)n[nH]c3c2)cc(N2C[C@@H](C(=O)NC3CCCCC3)CC[C@H]2C)n1
Summary of the method: as §1

[19] = compound: COC(=O)N[C@@H](C)CNc1nccc(-c2cn(C(C)C)nc2-c2cc(Cl)cc(NS(C)(=O)=O)c2F)n1 [encorafenib]
Summary of the method: as §1

[20] = compound: COC(=O)[C@H](CCSC)NC(=O)C1=C(C=C(C=C1)NC[C@H](CS)N)C2=CC=CC=C2
Summary of the method: as §1

UniProt Q9UKN8, sequence (Q9UKN8 whole entry, looked up): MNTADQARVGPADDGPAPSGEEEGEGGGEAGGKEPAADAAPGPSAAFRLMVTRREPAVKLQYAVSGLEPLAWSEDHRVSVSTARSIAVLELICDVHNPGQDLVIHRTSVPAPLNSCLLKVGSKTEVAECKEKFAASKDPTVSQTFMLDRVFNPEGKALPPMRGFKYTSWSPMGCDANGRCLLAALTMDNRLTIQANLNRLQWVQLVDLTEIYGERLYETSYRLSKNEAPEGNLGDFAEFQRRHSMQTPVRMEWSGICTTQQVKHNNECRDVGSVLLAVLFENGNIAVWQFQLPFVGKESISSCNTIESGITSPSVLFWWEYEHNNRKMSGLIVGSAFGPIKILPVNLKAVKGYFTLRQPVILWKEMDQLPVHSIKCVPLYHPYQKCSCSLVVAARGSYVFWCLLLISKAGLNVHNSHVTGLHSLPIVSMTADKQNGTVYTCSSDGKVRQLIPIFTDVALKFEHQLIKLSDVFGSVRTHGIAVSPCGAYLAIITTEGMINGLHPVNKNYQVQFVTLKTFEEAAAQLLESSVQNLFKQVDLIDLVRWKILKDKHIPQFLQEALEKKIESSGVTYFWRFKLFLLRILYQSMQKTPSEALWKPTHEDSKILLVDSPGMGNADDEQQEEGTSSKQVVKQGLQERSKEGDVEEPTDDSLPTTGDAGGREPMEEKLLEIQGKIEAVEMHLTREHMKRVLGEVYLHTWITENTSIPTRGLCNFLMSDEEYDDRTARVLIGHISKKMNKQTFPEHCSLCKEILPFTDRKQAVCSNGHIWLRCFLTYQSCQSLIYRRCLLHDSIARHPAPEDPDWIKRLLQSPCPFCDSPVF
UniProt P22830, sequence (P22830 whole entry, looked up): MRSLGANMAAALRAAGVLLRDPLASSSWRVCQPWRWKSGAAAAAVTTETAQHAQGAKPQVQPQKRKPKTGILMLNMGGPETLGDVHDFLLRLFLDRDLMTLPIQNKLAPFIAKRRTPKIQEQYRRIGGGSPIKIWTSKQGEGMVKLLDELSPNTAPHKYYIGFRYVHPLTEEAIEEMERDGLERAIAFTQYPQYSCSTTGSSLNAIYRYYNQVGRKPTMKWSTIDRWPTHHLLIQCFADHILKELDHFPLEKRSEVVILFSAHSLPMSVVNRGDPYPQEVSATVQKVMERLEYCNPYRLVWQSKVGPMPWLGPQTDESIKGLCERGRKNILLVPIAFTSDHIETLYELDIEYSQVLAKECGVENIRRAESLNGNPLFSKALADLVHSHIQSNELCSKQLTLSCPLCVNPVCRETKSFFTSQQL
UniProt P36915, sequence (P36915 whole entry, looked up): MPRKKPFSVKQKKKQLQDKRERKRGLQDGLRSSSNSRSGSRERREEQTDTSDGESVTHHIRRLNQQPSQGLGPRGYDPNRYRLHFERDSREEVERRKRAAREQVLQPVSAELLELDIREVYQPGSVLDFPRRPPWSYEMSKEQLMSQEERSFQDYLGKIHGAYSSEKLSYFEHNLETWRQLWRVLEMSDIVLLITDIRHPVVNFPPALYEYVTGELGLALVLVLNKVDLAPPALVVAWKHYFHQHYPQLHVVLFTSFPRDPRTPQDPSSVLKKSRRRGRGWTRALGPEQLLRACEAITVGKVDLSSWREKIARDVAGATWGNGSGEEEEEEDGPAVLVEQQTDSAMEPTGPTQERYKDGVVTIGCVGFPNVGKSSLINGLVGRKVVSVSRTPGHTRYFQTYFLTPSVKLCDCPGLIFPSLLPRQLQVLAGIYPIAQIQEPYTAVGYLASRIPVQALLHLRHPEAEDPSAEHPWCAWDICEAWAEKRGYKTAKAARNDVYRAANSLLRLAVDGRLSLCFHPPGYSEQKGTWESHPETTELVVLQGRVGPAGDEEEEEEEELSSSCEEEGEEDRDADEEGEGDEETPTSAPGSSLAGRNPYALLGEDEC
UniProt O15347, sequence (O15347 whole entry, looked up): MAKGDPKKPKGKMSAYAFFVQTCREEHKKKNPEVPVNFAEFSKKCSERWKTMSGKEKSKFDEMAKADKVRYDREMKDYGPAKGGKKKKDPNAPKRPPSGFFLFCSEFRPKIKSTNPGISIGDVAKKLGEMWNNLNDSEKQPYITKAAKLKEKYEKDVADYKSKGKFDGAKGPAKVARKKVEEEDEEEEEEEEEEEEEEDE
UniProt O00291, sequence (O00291 whole entry, looked up): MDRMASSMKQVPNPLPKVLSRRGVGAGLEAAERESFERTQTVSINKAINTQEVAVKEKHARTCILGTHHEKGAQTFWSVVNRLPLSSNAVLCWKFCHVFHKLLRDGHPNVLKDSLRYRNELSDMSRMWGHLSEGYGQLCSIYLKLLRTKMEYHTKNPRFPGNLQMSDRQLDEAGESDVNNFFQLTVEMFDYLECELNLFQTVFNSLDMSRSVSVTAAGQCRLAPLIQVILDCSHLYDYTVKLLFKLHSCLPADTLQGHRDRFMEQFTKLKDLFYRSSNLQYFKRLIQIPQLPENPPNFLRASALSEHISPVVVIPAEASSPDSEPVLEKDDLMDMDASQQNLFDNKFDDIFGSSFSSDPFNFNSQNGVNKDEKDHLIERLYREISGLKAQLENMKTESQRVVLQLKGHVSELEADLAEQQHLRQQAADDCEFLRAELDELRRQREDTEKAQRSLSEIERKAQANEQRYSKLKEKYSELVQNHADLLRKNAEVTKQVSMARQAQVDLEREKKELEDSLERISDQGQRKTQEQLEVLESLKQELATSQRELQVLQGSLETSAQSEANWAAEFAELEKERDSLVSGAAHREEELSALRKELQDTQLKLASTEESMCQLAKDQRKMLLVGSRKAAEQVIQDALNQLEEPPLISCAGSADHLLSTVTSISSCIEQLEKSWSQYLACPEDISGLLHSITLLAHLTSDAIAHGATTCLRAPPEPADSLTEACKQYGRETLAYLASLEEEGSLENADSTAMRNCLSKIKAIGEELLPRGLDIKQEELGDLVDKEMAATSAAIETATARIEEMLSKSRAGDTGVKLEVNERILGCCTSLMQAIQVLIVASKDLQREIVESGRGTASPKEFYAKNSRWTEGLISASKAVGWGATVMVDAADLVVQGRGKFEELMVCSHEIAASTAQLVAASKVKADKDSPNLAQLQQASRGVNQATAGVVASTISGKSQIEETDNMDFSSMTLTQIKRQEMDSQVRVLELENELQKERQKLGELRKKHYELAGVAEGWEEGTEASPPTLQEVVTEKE
UniProt Q8N2G8, sequence (Q8N2G8 whole entry, looked up): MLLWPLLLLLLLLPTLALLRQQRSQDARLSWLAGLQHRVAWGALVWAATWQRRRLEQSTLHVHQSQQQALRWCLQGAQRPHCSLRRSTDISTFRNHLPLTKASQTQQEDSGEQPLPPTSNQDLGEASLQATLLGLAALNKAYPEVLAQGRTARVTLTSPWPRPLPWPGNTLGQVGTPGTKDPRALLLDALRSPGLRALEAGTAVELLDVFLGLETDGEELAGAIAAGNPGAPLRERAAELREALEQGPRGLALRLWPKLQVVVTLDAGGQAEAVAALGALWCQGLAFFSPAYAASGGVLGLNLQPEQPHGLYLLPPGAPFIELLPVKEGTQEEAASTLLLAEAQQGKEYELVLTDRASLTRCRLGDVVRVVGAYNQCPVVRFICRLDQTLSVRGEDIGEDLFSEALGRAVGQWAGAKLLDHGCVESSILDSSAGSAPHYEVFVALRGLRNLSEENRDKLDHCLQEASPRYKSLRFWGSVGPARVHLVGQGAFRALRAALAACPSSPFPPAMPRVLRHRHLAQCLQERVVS
UniProt Q13907, sequence (Q13907 whole entry, looked up): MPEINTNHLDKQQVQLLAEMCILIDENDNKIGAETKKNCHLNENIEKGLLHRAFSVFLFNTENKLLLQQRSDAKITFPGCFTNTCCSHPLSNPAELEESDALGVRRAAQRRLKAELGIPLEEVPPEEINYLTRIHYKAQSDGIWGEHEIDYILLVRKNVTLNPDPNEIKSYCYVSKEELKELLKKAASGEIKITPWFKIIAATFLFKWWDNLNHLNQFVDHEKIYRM
UniProt Q10471, sequence (Q10471 whole entry, looked up): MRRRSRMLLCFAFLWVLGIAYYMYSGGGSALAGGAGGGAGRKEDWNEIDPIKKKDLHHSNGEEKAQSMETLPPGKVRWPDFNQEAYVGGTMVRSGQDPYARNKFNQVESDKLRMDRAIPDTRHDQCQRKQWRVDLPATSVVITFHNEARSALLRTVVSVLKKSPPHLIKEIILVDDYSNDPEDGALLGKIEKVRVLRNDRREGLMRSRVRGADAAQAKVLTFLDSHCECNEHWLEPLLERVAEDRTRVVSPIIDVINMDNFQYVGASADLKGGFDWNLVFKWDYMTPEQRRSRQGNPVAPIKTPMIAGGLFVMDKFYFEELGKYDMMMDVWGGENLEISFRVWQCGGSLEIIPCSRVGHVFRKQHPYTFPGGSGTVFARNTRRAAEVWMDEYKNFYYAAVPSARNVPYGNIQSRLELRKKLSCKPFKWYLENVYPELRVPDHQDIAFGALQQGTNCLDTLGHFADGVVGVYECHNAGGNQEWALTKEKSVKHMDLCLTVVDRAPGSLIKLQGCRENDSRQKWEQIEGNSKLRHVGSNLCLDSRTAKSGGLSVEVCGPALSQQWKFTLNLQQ
UniProt Q86YM7, sequence (Q86YM7 whole entry, looked up): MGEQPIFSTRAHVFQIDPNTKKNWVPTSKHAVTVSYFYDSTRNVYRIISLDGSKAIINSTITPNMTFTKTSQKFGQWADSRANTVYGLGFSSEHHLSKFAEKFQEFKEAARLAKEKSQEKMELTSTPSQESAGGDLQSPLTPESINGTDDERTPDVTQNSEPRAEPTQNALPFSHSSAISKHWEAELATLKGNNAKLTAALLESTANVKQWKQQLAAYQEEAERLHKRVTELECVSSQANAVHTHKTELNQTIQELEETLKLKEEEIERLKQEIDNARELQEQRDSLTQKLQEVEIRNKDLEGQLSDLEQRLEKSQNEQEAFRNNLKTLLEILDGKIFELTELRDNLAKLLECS
UniProt P63218, sequence (P63218 whole entry, looked up): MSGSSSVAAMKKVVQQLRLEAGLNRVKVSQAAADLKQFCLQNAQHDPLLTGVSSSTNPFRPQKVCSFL

| Target | log2 fold change [1] | log2 fold change [2] | log2 fold change [3] | log2 fold change [4] | log2 fold change [5] | log2 fold change [6] | log2 fold change [7] | log2 fold change [8] | log2 fold change [9] | log2 fold change [10] | log2 fold change [11] | log2 fold change [12] | log2 fold change [13] | log2 fold change [14] | log2 fold change [15] | log2 fold change [16] | log2 fold change [17] | log2 fold change [18] | log2 fold change [19] | log2 fold change [20] |
| --- | --- | --- | --- | --- | --- | --- | --- | --- | --- | --- | --- | --- | --- | --- | --- | --- | --- | --- | --- | --- |
| FECH isoform 2 (UniProt P22830) | 0.399 | 0.368 | 0.037 | -0.088 | 0.251 | 0.203 | 0.001 | 0 | -0.123 | 0.163 | -0.035 | 0.008 | -0.016 | -0.12 | 0.245 | 0.102 | 0.043 | 0.538 | -0.033 | -0.116 |
| HIP1 (UniProt O00291) | 0.027 | -0.23 | -0.095 | 0.085 | 0.005 | 0.031 | -0.045 | -0.007 | -0.063 | -0.148 | 0.078 | -0.079 | -0.102 | 0.038 | 0.008 | -0.001 | 0.065 | -0.024 | -0.048 | -0.001 |
| HMGB3 (UniProt O15347) | -0.182 | 0.064 | 0.053 | -0.007 | 0.015 | -0.021 | -0.022 | 0 | -0.039 | 0.015 | 0.05 | 0.031 | -0.022 | 0 | -0.076 | 0.089 | 0.008 | -0.073 | -0.063 | 0.021 |
| HECTD1 (UniProt Q9ULT8) | 0.107 | -0.221 | 0.063 | 0.012 | -0.041 | 0 | 0.016 | 0.056 | 0.17 | -0.054 | -0.184 | -0.066 | 0.111 | 0.071 | 0.033 | -0.026 | 0.056 | -0.001 | -0.154 | -0.018 |
| GHDC (UniProt Q8N2G8) | -0.075 | -0.053 | -0.063 | -0.021 | 0.011 | -0.024 | 0.009 | 0.008 | -0.053 | -0.041 | 0.003 | 0.085 | -0.029 | -0.032 | 0.014 | -0.033 | 0.006 | -0.007 | 0.001 | 0.02 |
| HSPA8 (UniProt E9PK54) | 0.041 | 0.213 | -0.003 | -0.252 | 0.03 | 0.131 | -0.06 | 0.042 | 0.11 | 0.128 | -0.058 | -0.054 | 0.332 | -0.003 | 0.072 | -0.012 | -0.287 | -0.033 | 0.051 | 0.048 |
| GYG1 (UniProt P46976) | 0.107 | 0.338 | 0 | -0.104 | 0.011 | -0.045 | 0.019 | -0.045 | 0.016 | -0.011 | -0.03 | -0.425 | -0.046 | 0.033 | 0.091 | -0.042 | 0.062 | 0.038 | 0.083 | 0.013 |
| GALNT2 (UniProt Q10471) | -0.082 | -0.377 (active) | 0.027 | -0.004 | 0.003 | -0.034 | -0.021 | 0.027 | -0.079 | -0.077 | -0.025 | 0.005 | -0.012 | 0.013 | 0.004 | 0.023 | -0.046 | -0.015 | 0.036 | -0.017 |
| GNG5 (UniProt P63218) | 0.105 | 0.033 | -0.117 | 0.556 (active) | 0.059 | 0.004 | -0.07 | -0.045 | -0.014 | 0.144 | 0.022 | 0.033 | 0.019 | 0.049 | 0.028 | -0.041 | -0.002 | -0.041 | -0.073 | -0.008 |
| HAUS4 (UniProt Q9H6D7) | -0.138 | -0.027 | 0.123 | -0.391 | -0.04 | 0.032 | -0.072 | 0.027 | 0.246 | 0.049 | 0.466 | -0.194 | 0.035 | 0.044 | 0.195 | 0.019 | 0.337 | 0.044 | 0.194 | -0.03 |
| GNL1 (UniProt P36915) | -0.095 | -0.229 (active) | 0.027 | 0.008 | -0.006 | -0.1 | 0.024 | 0.01 | -0.083 | -0.053 | 0.013 | 0.013 | -0.038 | 0.018 | 0.009 | 0.023 | -0.039 | 0.016 | 0.021 | -0.011 |
| HOMER1 (UniProt Q86YM7) | -0.018 | 0.024 | -0.099 | 0.006 | 0.017 | -0.025 | 0.018 | -0.011 | -0.018 | 0.033 | 0.032 | 0.045 | -0.047 | -0.084 | 0.021 | 0.015 | 0.021 | 0.007 | 0.04 | -0.047 |
| FBXO3 (UniProt Q9UK99) | 0.041 | 0.042 | 0.052 | 0.007 | 0.001 | -0.074 | -0.03 | 0.045 | 0.023 | -0.038 | 0.029 | 0.049 | -0.048 | 0.157 | -0.051 | 0.072 | 0.016 | -0.076 | 0.018 | -0.005 |
| HNRNPH1 (UniProt P31943) | -0.124 | -0.583 (active) | 0.1 | 0.018 | -0.192 | -0.025 | 0.072 | 0.025 | 0.083 | -0.247 | -0.018 | -0.157 | -0.163 | 0.076 | -0.065 | -0.278 | 0.08 | 0.058 | 0.114 | -0.047 |
| IDI1 isoform 2 (UniProt Q13907) | 0.055 | 0.127 | -0.05 | -0.079 | -0.008 | -0.081 | -0.065 | -0.01 | -0.004 | -0.005 | 0.01 | 0.065 | -0.017 | -0.174 | -0.002 | -0.006 | -0.124 | 0.002 | -0.001 | 0.044 |
| GTF3C4 (UniProt Q9UKN8) | -0.002 | -0.263 (active) | 0.001 | -0.001 | -0.003 | -0.003 | -0.024 | 0.012 | 0.007 | 0 | 0.06 | 0.021 | -0.03 | -0.009 | -0.005 | -0.081 | 0.029 | -0.001 | 0.043 | -0.01 |
